# Assay results: the supplement of paper PMC10849652
# About 8,800 targets were measured; listed, in parts, are those with a hit and a random draw of the rest. About 0.5% of all pairs of compound and target were hits. A number with no mark means an inactive call.
# Legend:
# Experiment in all cases: log2 fold change, soluble protein after heating vs DMSO (PISA); higher = thermal stabilisation; K562 lysate, 10 uM; active = over 0.2 and 3.5 SD of the protein, either way, in both replicates (recomputed)
# [1] = compound: C1=CC=C(C=C1)[C@H](COC2=CC3=C(C=C2)NC(=O)N3)NC(=O)C4=CC=CN(C4=O)CC5=CC(=C(C=C5)F)F
# In short: (§1)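 Soluble protein was defined as the supernatant remaining after 21,000xg for 90 min, following pooling of heated aliquots and adjustment to 0.5% NP-40 at 4°C. Before that, crude K562 extract at 1 mg/mL protein in PBS pH 7.4 with 1 mM MgCl2 was treated with 10 μM compound for 30 min and heated for 3 min across 48°C-58°C. Quantification used TMTpro 16plex LC-MS/MS with channel sums equalised, and values are log-two fold changes in thermal stability relative to solvent controls from duplicates.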
# [2] = compound: CC1=C(SC2=C1C(=N[C@H](C3=NN=C(N32)C)CC(=O)N)C4=CC=C(C=C4)Cl)C
# In short: as §1
# [3] = compound: CC1=C2C(=CC=C1)N=C(N(C2=O)C3=CC=CC=C3C)CN4C=NC5=C(N=CN=C54)N
# In short: as §1
# [4] = compound: Cc1sc2c(c1C)C(c1ccc(Cl)cc1)=N[C@@H](CC(=O)OC(C)(C)C)c1nnc(C)n1-2
# In short: as §1
# [5] = compound: c1ccc([C@@H]2C[C@H]2NC2CCNCC2)cc1
# In short: as §1
# UniProt P61923, sequence (P61923 whole entry, looked up): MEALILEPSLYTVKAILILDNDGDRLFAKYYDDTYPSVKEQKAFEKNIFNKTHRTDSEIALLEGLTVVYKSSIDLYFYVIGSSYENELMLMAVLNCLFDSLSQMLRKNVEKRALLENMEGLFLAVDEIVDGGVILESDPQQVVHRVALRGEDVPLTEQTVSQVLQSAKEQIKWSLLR
# UniProt Q9UHD1, sequence (Q9UHD1 whole entry, looked up): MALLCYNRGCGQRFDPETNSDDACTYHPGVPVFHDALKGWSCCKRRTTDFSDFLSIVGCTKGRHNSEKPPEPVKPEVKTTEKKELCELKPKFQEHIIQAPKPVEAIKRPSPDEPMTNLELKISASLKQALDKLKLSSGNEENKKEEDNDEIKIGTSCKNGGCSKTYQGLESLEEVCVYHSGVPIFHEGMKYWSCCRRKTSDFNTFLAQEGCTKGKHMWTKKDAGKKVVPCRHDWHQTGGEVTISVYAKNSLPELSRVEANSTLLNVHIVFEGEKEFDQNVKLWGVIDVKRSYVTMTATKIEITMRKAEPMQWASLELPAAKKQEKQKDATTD
# UniProt Q8TDD1, sequence (Q8TDD1 whole entry, looked up): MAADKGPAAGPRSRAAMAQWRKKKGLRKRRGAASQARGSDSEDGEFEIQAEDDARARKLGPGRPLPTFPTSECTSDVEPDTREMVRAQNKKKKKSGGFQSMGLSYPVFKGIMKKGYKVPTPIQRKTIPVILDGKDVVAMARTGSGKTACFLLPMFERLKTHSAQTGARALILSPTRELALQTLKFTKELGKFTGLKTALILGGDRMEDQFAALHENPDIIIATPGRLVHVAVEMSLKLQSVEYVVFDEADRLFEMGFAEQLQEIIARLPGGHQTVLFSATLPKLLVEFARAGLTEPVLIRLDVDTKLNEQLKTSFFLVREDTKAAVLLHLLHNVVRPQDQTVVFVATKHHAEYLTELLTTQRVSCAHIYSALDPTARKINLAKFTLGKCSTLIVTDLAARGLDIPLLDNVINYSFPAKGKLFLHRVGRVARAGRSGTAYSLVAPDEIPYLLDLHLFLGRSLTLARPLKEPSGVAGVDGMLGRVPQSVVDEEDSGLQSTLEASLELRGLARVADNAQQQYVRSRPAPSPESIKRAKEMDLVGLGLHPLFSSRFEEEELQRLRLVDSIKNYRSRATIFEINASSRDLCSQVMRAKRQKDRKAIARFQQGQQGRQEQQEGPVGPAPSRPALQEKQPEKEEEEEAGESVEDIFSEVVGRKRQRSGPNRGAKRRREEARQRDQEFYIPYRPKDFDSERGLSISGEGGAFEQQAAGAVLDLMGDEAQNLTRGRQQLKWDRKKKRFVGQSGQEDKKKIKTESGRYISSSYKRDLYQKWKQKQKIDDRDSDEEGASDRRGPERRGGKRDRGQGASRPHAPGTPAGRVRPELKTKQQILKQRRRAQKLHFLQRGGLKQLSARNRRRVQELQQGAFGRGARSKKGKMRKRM
# UniProt Q92796, sequence (Q92796 whole entry, looked up): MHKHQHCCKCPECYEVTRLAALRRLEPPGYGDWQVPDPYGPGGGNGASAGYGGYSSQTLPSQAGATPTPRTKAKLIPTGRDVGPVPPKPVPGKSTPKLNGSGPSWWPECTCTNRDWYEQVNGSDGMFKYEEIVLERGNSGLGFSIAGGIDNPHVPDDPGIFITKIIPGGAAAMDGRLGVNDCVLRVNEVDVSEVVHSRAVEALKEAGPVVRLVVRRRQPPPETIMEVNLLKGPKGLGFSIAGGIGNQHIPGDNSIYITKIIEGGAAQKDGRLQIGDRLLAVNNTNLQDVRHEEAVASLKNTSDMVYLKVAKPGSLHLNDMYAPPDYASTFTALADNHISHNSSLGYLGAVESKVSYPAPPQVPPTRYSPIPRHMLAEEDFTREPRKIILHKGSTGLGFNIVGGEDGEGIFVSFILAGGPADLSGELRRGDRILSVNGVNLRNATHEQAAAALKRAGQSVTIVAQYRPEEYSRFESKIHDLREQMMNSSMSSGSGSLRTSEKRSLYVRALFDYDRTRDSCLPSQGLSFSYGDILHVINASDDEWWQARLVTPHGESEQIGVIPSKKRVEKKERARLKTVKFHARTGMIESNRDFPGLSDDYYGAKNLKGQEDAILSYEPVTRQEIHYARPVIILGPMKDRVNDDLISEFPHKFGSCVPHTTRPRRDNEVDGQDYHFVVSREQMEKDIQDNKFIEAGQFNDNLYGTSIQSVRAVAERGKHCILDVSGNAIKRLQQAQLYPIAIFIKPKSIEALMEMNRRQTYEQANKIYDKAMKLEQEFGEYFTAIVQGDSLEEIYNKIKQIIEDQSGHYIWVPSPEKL
# UniProt O75534, sequence (O75534 whole entry, looked up): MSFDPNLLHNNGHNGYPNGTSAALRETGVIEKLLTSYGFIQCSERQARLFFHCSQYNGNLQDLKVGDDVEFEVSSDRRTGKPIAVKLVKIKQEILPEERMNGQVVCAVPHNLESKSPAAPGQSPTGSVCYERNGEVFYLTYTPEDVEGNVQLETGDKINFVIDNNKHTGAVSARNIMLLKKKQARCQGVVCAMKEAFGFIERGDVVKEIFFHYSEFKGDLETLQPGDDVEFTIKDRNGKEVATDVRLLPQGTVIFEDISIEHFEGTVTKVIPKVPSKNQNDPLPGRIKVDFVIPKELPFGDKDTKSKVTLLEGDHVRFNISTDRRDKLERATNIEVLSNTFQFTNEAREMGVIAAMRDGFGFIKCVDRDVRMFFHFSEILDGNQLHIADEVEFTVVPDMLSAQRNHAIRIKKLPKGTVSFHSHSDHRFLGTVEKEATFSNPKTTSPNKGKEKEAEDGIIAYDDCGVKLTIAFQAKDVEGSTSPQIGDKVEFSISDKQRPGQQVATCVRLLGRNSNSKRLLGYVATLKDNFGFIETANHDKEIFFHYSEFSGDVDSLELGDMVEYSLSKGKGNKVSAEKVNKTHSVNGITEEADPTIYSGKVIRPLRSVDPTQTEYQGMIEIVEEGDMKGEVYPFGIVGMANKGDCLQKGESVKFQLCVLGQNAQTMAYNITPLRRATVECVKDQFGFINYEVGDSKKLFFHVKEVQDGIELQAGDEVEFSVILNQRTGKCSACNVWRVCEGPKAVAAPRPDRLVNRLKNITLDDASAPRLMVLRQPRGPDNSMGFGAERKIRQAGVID
# UniProt Q13057, sequence (Q13057 whole entry, looked up): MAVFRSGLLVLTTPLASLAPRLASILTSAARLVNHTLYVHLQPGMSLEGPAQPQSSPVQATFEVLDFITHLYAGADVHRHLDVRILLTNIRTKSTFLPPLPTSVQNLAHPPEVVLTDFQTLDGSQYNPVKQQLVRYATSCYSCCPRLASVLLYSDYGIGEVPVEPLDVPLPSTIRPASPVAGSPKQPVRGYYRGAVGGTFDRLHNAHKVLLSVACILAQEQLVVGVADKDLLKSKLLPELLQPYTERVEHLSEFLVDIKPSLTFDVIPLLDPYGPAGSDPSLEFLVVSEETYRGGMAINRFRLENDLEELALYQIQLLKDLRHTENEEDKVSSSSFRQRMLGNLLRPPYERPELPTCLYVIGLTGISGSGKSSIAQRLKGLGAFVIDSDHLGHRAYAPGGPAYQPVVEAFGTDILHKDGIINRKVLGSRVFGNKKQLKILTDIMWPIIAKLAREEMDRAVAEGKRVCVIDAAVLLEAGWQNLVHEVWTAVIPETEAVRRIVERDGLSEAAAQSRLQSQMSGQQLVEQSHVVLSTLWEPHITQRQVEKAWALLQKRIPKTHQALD
# UniProt Q9BY43, sequence (Q9BY43 whole entry, looked up): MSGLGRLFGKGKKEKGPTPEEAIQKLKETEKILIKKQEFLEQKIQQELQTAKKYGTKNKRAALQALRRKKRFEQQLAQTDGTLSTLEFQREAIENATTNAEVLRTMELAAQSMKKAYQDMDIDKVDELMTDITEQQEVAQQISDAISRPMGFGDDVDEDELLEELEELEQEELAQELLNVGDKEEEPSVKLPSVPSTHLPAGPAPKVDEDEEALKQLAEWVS
# UniProt Q14746, sequence (Q14746 whole entry, looked up): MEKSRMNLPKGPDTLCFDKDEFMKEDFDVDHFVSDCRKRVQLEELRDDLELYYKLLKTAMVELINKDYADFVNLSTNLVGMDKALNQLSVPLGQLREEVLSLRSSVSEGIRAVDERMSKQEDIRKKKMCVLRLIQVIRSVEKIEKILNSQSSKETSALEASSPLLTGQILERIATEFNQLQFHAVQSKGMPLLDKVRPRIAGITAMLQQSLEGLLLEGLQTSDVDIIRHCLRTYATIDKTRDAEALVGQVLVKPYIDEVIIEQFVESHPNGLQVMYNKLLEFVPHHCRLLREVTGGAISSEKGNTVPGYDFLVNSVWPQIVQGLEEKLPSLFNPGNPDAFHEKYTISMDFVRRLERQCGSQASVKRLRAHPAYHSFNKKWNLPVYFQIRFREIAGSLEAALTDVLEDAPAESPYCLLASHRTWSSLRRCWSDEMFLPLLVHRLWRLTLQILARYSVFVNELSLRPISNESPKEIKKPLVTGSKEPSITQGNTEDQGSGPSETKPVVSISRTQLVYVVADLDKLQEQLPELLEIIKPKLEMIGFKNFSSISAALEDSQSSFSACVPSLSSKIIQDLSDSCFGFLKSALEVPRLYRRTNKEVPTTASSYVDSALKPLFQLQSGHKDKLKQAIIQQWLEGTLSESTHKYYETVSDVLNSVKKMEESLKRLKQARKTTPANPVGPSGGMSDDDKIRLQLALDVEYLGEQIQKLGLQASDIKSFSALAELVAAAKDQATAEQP
# UniProt Q9H5X1, sequence (Q9H5X1 whole entry, looked up): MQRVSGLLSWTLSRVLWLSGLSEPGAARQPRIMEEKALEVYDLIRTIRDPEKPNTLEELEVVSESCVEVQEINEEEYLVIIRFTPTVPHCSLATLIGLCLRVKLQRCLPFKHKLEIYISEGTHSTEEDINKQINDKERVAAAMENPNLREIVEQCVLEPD
# UniProt O15247, sequence (O15247 whole entry, looked up): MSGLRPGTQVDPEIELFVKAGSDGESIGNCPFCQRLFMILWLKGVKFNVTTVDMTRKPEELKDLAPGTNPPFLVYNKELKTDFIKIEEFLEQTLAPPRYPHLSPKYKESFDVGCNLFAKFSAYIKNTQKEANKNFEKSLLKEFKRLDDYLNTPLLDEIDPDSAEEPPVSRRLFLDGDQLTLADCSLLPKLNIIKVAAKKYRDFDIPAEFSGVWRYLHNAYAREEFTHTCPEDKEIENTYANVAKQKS
Target,log2 fold change [1],log2 fold change [2],log2 fold change [3],log2 fold change [4],log2 fold change [5]
DDX54 isoform 2 (UniProt Q8TDD1),-0.131,0.041,0.09,0.052,0.008
CHMP4A isoform 2 (UniProt Q9BY43),0.035,-0.009,0.007,-0.022,-0.152
DAZAP1 (UniProt Q96EP5),0.011,-0.046,0.005,0.088,-0.086
CTNNBL1 (UniProt Q8WYA6),-0.003,0,0.004,-0.087,0.073
DHFR (UniProt P00374),-0.024,0.024,0.016,0.031,0.021
CORO7 isoform 3 (UniProt P57737),-0.003,-0.006,0.033,0.018,0.036
CSNK2A2 (UniProt P19784),-0.02,-0.033,-0.213,0.038,0.015
COG3 (UniProt Q96JB2),-0.03,-0.015,0.016,0.033,0.019
DLD (UniProt P09622),0.005,-0.017,0.008,-0.022,-0.076
CMSS1 (UniProt Q9BQ75),0.035,-0.069,-0.017,-0.023,0.106
CUEDC2 (UniProt Q9H467),0.074,0.019,-0.017,0.013,0.11
CSNK1A1 (UniProt P48729),-0.027,0.007,-0.033,0.025,-0.044
CIC (UniProt I3L1Q4),0.006,0.225,–,–,–
CXCL14 (UniProt O95715),0.002,-0.088,0.128,–,–
COG2 (UniProt Q14746),-0.038,-0.034,0.054,0.001,0.009
COASY isoform 2 (UniProt Q13057),-0.049,-0.002,0.03,0.07,0.01
CLPTM1L (UniProt Q96KA5),-0.075,0.039,0.04,-0.02,0.022
CNIH4 (UniProt Q9P003),-0.355,-0.301,-0.017,0.11,–
CLIC2 (UniProt O15247),-0.022,0.033,0,0.017,0.029
CNOT6L (UniProt Q96LI5),-0.014,0.017,-0.013,-0.049,-0.164
"CLUH, A0A494C0R8",0.014,0.118,0.133,-0.116,0.132
DOCK8 (UniProt Q8NF50),-0.011,-0.004,0.013,0.005,0.05
COPZ1 isoform 4 (UniProt P61923),-0.101,-0.04,0.06,0.057,0.096
CHORDC1 (UniProt Q9UHD1),0.025,0.006,-0.01,0.017,0.037
DMXL1 (UniProt Q9Y485),0.011,0.01,0,-0.005,0.016
CIAO2A (UniProt Q9H5X1),-0.049,0.062,0.023,-0.032,0.064
DNM2 (UniProt P50570),-0.01,0.038,0.035,0.05,0.057
DPY19L3 (UniProt Q6ZPD9),0.183,-0.131,-0.106,–,–

Target,log2 fold change [1],log2 fold change [2],log2 fold change [3],log2 fold change [4],log2 fold change [5]
DPH5 isoform 5 (UniProt Q9H2P9),0.047,-0.024,0.021,-0.144,-0.118
CSPP1 (UniProt Q1MSJ5),-0.082,0.001,0.051,-0.008,-0.028
DENND1B (UniProt Q6P3S1),0.154,-0.205,-0.062,-0.182,0.014
CSAD isoform 3 (UniProt Q9Y600),-0.081,0.137,–,–,–
CTPS1 (UniProt P17812),-0.02,-0.013,-0.029,-0.014,0.023
CSNK1D (UniProt P48730),-0.027,0.014,-0.127,-0.026,0.025
CIC (UniProt I3L2J0),-0.03,-0.034,-0.109,0.042,-0.02
DIAPH1 (UniProt O60610),-0.005,0.013,0.015,0.007,0.023
CLPB isoform 2 (UniProt Q9H078),-0.031,-0.012,0,0.094,0.079
CKAP2 (UniProt Q8WWK9),0.052,0.066,0.001,-0.003,-0.021
CNOT2 (UniProt Q9NZN8),0.019,-0.016,-0.019,-0.004,0.008
CLIP1 isoform 1 (UniProt P30622),0.04,-0.008,-0.002,-0.028,-0.019
CIB1 (UniProt Q99828),-0.128,-0.272 (active),-0.039,0.023,0.03
DNAJC3 (UniProt Q13217),0.06,-0.073,-0.003,-0.01,0.031
COMT (UniProt P21964),-0.007,-0.01,-0.016,0.062,0.054
COG4 (UniProt Q9H9E3),0.005,0.034,0.096,-0.036,0.011
CHEK1 (UniProt O14757),0.025,0.021,0.006,-0.04,0
CXorf38 (UniProt Q8TB03),0.021,0.007,-0.021,-0.004,0.031
CSDE1 isoform 4 (UniProt O75534),-0.012,-0.009,-0.017,0.046,0.04
CIP2A (UniProt Q8TCG1),-0.03,-0.002,-0.008,-0.021,0.018
DCTN1 (UniProt Q14203),-0.018,-0.017,-0.009,0,0.034
COQ9 (UniProt O75208),-0.102,-0.069,0.026,0.015,0.08
CSNK1G3 (UniProt Q9Y6M4),-0.041,0.017,-0.013,0.006,-0.03
DES (UniProt P17661),0,0.05,0.062,-0.219,-0.131
DLG3 isoform 2 (UniProt Q92796),0,-0.082,-0.085,0.019,0.048
CHML (UniProt P26374),0.011,-0.027,0.01,0.016,-0.03
COG6 (UniProt Q9Y2V7),-0.023,0.011,0.029,-0.032,0.069
